From PubChem BioAssay (EPA / NIEHS) come the findings set out here.

Structures are written as SMILES. Results filed as inconclusive are left out. Calls of active or inactive are those of the source. How the source made its calls: active means hit-call score of the fitted dose curve at least 0.9, where 1 is the maximum; inconclusive means response in the unintended direction; inactive means score below 0.9.

In assay [1] the target is human Tyrosine Protein Kinase Receptor Tie-2 (Tie2), TEK (gene 7010) (UniProt Q02763). The assay is described as follows: NVS_ENZ_hTie2: NovaScreen (NVS) Enzymatic Assay for human Tyrosine Protein Kinase Receptor Tie-2 (Tie2) (AID 2283225). A digest of the protocol: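 Substrate and product were separated by mobility shift and detected by fluorescence after a 1-hour reaction with recombinant Tie2. Chemicals passing a 25 uM single-point screen were titrated to a maximum of 50 uM. Results were normalized to DMSO baseline.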
Sequence of human Tyrosine Protein Kinase Receptor Tie-2 (Tie2), TEK (gene 7010) (Q02763 whole entry, looked up): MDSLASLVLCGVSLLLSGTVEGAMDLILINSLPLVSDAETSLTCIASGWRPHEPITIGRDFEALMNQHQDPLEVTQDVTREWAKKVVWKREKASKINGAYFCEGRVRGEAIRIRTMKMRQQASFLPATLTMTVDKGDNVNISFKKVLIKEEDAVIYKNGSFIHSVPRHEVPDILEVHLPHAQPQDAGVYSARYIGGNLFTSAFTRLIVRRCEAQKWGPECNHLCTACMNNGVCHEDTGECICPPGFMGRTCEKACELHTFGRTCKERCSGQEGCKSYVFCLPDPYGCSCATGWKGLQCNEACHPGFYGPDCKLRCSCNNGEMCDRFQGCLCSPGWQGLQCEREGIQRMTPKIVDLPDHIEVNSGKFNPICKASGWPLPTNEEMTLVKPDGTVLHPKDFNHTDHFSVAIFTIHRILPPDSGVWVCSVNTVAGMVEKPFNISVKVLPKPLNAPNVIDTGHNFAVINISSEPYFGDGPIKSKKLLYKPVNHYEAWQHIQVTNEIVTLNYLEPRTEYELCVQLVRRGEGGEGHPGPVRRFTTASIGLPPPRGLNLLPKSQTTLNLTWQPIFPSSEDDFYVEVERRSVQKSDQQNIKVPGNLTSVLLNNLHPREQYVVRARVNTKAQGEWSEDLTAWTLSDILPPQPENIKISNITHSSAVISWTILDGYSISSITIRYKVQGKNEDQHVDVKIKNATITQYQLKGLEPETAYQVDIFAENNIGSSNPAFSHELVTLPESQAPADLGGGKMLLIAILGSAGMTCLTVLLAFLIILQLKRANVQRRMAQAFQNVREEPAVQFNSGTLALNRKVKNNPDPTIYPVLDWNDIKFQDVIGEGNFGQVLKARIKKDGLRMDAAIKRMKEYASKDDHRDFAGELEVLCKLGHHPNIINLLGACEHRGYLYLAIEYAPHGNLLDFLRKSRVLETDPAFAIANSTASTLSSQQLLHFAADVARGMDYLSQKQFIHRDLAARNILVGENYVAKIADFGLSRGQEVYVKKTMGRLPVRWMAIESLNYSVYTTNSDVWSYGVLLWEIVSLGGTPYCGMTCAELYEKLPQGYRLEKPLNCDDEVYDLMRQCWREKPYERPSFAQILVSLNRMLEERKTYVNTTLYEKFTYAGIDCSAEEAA

Assay [2] concerns the target rat Adenylate Cyclase, Forskolin Stimulated, Adcy5 (gene 64532) (UniProt Q04400). Nature of the assay: NVS_ENZ_rACFSKBinding: NovaScreen (NVS) Enzymatic Assay for rat Adenylate Cyclase, Forskolin Stimulated (AID 2283232). Here is the method:
NVS_ENZ_rACFSKBinding is a biochemical, single-readout assay that uses extracted gene-proteins from Rat forebrain membranes in a tissue-based cell-free assay. Measurements were taken 1 hour after chemical dosing in a 48-well plate.NVS_ENZ_rACFSKBinding is one of one assay component(s) measured or calculated from the NVS_ENZ_rACFSKBinding assay. It is designed to make measurements of enzyme activity, a form of enzyme reporter, as detected with scintillation counting signals by Filter-based radiodetection technology.Data from the assay component NVS_ENZ_rACFSKBinding was analyzed into 1 assay endpoint. This assay endpoint, NVS_ENZ_rACFSKBinding, was analyzed in the positive analysis fitting direction relative to DMSO as the negative control and baseline of activity. Using a type of enzyme reporter, loss-of-signal activity can be used to understand changes in the enzymatic activity as they relate to the gene Adcy5. Furthermore, this assay endpoint can be referred to as a primary readout, because this assay has produced multiple assay endpoints where this one serves a enzymatic activity function. To generalize the intended target to other relatable targets, this assay endpoint is annotated to the lyase intended target family, where the subfamily is adenylyl cyclase. […]

The nature of assay [3]: NVS_GPCR_bNPY_NonSelective: NovaScreen (NVS) G Protein-Coupled Receptor Assay for bovine Neuropeptide Y (NPY) Receptor, Non-selective Binding (AID 2283245). Here is the method:
NVS_GPCR_bNPY_NonSelective is a biochemical, single-readout assay that uses extracted gene-proteins from Bovine hippocampal membranes in a tissue-based cell-free assay. Measurements were taken 1 hour after chemical dosing in a 96-well plate.NVS_GPCR_bNPY_NonSelective is one of one assay component(s) measured or calculated from the NVS_GPCR_bNPY_NonSelective assay. It is designed to make measurements of radioligand binding, a form of binding reporter, as detected with scintillation counting signals by Filter-based radiodetection technology.Data from the assay component NVS_GPCR_bNPY_NonSelective was analyzed into 1 assay endpoint. This assay endpoint, NVS_GPCR_bNPY_NonSelective, was analyzed in the positive analysis fitting direction relative to DMSO as the negative control and baseline of activity. Using a type of binding reporter, loss-of-signal activity can be used to understand changes in the binding as they relate to the gene NPY. Furthermore, this assay endpoint can be referred to as a primary readout, because the performed assay has only produced 1 assay endpoint. To generalize the intended target to other relatable targets, this assay endpoint is annotated to the gpcr intended target family, where the subfamily is rhodopsin-like receptor. […]

In assay [4] the target is human Vascular Endothelial Growth Factor Receptor 3 (VEGFR3), FLT4 (gene 2324) (UniProt P35916). The assay is described as follows: NVS_ENZ_hVEGFR3: NovaScreen (NVS) Enzymatic Assay for human Vascular Endothelial Growth Factor Receptor 3 (VEGFR3) (AID 2283229). The essentials:
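Chemicals first run in duplicate at 25 uM, with actives re-tested in concentration series to a top of 50 uM. Recombinant VEGFR3 activity measured after 1 h via fluorescence with mobility-shift product separation; inhibition fitted relative to DMSO.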

In assay [5] the target is rat Acetylcholinesterase (AChE), Ache (gene 83817) (UniProt P37136). The assay is described as follows: NVS_ENZ_rAChE: NovaScreen (NVS) Enzymatic Assay for rat Acetylcholinesterase (AChE) (AID 2283233). As for the experimental part:
NVS_ENZ_rAChE is a biochemical, single-readout assay that uses extracted gene-proteins from Rat brain membranes in a tissue-based cell-free assay. Measurements were taken 0.33 hour after chemical dosing in a 96-well plate.NVS_ENZ_rAChE is one of one assay component(s) measured or calculated from the NVS_ENZ_rAChE assay. It is designed to make measurements of enzyme activity, a form of enzyme reporter, as detected with absorbance signals by Colorimetric technology.Data from the assay component NVS_ENZ_rAChE was analyzed into 1 assay endpoint. This assay endpoint, NVS_ENZ_rAChE, was analyzed in the positive analysis fitting direction relative to DMSO as the negative control and baseline of activity. Using a type of enzyme reporter, loss-of-signal activity can be used to understand changes in the enzymatic activity as they relate to the gene Ache. Furthermore, this assay endpoint can be referred to as a primary readout, because this assay has produced multiple assay endpoints where this one serves a enzymatic activity function. To generalize the intended target to other relatable targets, this assay endpoint is annotated to the esterase intended target family, where the subfamily is acetylcholinesterase. […]

Assay [6] addresses rat Catechol-O-Methyl Transferase (COMT), Comt (gene 24267) (UniProt P22734). Nature of the assay: NVS_ENZ_rCOMT: NovaScreen (NVS) Enzymatic Assay for rat Catechol-O-Methyl Transferase (COMT) (AID 2283235). A digest of the protocol:
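Rat dorsal striatum extract served as COMT source; product quantified by HPLC/spectrophotometry, read at 0 h after dosing. Primary single-concentration screen at 25 uM, followed by concentration series to a 50 uM maximum.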

In assay [7] the test system is bovine Histamine 1 Receptor (H1), gene 281231. The assay is described as follows: NVS_GPCR_bH1: NovaScreen (NVS) G Protein-Coupled Receptor Assay for bovine Histamine 1 Receptor (H1) (AID 2283246). The essentials:
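Hits from a 25 uM duplicate primary screen were retested in concentration series (top 50 uM); binding measured as scintillation-counted displacement of radioligand from bovine cerebellar membranes after 1 h, normalised to DMSO.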

Sequence of rat Acetylcholinesterase (AChE), Ache (gene 83817) (P37136 whole entry, looked up): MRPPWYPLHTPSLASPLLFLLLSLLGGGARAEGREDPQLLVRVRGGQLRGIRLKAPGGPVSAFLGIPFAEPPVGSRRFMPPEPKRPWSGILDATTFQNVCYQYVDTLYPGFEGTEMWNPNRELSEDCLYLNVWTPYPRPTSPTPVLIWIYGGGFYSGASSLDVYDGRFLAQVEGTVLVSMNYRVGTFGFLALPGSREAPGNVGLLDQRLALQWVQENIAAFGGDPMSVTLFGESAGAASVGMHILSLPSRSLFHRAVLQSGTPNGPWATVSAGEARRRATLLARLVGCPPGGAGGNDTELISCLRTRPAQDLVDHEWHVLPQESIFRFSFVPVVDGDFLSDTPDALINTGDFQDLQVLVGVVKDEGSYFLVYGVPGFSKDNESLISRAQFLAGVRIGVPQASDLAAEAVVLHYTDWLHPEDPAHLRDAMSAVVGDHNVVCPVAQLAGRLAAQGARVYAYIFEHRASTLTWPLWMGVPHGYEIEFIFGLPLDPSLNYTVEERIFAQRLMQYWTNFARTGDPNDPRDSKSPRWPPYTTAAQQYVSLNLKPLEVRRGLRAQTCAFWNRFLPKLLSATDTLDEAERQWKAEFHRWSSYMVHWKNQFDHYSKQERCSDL
Sequence of rat Adenylate Cyclase, Forskolin Stimulated, Adcy5 (gene 64532) (Q04400 whole entry, looked up): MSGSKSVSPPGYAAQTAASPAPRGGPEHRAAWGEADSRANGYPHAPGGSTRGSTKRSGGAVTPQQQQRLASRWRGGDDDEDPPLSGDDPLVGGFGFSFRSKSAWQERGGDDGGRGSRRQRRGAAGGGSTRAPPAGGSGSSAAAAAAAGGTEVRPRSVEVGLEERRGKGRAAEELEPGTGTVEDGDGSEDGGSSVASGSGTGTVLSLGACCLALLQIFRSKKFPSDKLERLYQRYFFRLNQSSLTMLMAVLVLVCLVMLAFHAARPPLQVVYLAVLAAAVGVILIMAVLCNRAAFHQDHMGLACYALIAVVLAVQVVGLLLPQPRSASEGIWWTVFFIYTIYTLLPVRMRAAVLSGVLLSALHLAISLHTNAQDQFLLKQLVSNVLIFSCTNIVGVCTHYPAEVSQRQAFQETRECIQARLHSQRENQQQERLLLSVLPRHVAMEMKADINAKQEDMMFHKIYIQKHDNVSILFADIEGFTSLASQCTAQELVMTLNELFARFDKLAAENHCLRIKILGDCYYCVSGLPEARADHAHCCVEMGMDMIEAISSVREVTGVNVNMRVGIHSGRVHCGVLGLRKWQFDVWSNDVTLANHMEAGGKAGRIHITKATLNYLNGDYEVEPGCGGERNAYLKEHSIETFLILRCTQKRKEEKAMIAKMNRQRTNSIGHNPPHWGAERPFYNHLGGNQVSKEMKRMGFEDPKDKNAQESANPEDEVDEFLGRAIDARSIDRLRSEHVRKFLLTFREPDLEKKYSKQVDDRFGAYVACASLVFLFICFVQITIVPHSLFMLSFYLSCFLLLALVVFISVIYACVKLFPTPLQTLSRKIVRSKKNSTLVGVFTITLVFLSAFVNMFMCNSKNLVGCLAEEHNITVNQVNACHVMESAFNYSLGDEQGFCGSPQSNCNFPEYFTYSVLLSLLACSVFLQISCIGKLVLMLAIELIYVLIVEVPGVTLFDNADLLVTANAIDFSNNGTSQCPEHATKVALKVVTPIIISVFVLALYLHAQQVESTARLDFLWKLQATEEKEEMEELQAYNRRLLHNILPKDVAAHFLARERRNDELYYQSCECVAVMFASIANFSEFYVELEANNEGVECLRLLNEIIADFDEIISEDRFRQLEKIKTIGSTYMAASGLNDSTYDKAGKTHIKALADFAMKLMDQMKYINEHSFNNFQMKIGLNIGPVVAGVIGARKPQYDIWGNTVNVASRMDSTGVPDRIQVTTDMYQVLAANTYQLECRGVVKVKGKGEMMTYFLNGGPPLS
Sequence of rat Catechol-O-Methyl Transferase (COMT), Comt (gene 24267) (P22734 whole entry, looked up): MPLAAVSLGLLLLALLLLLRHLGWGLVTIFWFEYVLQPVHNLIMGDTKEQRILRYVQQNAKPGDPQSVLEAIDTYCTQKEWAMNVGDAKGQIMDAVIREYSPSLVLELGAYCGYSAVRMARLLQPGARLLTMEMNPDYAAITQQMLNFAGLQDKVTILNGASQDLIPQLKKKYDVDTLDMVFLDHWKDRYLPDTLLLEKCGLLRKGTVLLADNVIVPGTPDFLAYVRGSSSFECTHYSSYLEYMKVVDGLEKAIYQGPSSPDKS
Sequence of human Vascular Endothelial Growth Factor Receptor 3 (VEGFR3), FLT4 (gene 2324) (P35916 whole entry, looked up): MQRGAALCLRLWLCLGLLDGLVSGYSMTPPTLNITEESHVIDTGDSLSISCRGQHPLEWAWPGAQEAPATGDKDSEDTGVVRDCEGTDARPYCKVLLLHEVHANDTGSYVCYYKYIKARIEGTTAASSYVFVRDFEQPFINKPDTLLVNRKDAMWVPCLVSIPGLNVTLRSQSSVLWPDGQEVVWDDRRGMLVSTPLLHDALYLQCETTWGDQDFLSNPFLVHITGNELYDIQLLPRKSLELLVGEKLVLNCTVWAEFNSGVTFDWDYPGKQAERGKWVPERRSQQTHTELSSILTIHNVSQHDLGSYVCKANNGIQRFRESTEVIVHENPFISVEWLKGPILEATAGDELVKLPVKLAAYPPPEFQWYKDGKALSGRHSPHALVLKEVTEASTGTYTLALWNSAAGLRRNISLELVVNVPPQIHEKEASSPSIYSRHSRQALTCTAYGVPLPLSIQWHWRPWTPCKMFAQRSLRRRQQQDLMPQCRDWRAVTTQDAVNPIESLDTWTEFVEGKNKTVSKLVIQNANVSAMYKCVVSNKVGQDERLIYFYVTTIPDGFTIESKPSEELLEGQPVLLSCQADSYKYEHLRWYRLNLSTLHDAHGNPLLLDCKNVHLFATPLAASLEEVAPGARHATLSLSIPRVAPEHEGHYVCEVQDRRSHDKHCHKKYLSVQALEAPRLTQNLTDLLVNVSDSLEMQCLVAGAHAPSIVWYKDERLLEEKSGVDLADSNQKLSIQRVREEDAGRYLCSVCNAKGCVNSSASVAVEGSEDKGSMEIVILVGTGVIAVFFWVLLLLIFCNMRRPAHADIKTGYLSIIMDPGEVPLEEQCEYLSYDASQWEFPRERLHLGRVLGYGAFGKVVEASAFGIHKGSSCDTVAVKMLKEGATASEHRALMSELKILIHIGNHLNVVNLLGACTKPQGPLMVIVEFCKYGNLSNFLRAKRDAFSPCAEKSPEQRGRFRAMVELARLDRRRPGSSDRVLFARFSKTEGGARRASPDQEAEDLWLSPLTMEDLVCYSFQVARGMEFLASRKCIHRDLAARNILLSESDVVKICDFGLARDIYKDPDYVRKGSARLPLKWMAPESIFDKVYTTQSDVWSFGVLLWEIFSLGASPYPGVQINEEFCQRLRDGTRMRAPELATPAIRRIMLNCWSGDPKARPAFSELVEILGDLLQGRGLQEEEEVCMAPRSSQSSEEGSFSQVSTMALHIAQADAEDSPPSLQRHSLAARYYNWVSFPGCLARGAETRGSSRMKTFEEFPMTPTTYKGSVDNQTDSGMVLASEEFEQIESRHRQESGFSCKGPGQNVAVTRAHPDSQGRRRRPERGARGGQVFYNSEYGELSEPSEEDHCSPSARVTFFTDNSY

With `COP(=S)(OC)Oc1ccc(Sc2ccc(OP(=S)(OC)OC)cc2)cc1`, in assay [1], the outcome was inactive.

As to `CC(=O)[O][Hg][c]1ccccc1`, in assay [1], the compound was classed as inactive. Besides, the half-maximal activity concentration (AC50) in assay [2] is 26.8 µM (active); in assay [3] it was 4.57 µM (active).

Take `Clc1ccc(C2(Cn3cncn3)CC(Br)CO2)c(Cl)c1` (stereo unspecified): the outcome in assay [4] was inactive.

Consider `C=C(C)C(=O)[O][Sn]([CH2]CCC)([CH2]CCC)[CH2]CCC`, for which the outcome in assay [2] was inactive. Moreover, in assay [3], the half-maximal activity concentration (AC50) was 2.56 µM (active).

`CCN1CCC2(CC1)COc1cc3c(cc12)N(C(=O)c1ccc(-c2ccc(-c4nnc(C)o4)cc2C)cc1)CC3`: in assay [5], the AC50 was 3.06 µM (active).

Regarding `COc1cc2c(cc1OC)[C@@]13CCN4CC5=CCO[C@H]6CC(=O)N2[C@H]1[C@H]6[C@H]5C[C@H]43`, in assay [5], the AC50 is 18.1 µM (active).

Take `Oc1cccc2cccnc12`: the AC50 in assay [6] was 1.53 µM (active).

As for `C[C@@H]1C[C@@H]([C@H](O)CC2CC(=O)NC(=O)C2)C(=O)[C@@H](C)C1`, in assay [7], the call was inactive.
